Only some compounds are listed: those with a hit (about 7.1% of all), similar ones and a draw of the others.
MCF10A rerep – A quantitative high throughput screen for small molecules that induce DNA re-replication in MCF 10a normal breast cells. Potency, µM (doses to about 46.1 µM), hits mostly activators. MCF 10A DNA re-replication, Hoechst nuclear intensity, 48 h. 350,000 tested, 2.9% active. AID 624296, 2012; further: nearly all actives have a fitted effect of over 50% in size
A-T KAP1 phos – qHTS Assay for Identifying a Potential Treatment of Ataxia-Telangiectasia; F2112 A-T fibroblasts, KAP-1 phosphorylation AlphaLISA; neocarzinostatin DNA damage 30 min before lysis; Potency, µM (highest dose often 57.5 µM), most hits filed as activators; 320,000 tested, 0.19% active; further: nearly all actives have a fitted effect of over 45% in size
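ATM-like activity read as KAP-1 phosphorylation via AlphaLISA donor/acceptor antibody pairs after lysis and 6 hr at 25C. Cells were ATM-null patient fibroblasts (F2112, hTERT), dosed 60 min, then exposed to the DSB inducer NCS for 30 min.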
p53 reactivator – qHTS assay for re-activators of p53 using a Luc reporter; Potency, µM (titrated, usually from 92.2 µM), hits mostly activators; H1299 p53-A138V BP100-luciferase reporter, luminescence, 24 h; 320,000 tested, 0.063% active; further: nearly all actives have a fitted effect of over 45% in size
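p53-null H1299 cells stably carrying temperature-sensitive p53-A138V and a BP100-luciferase reporter were pinned with compounds (4-point, 1:5 series) and held 24 hrs at 37 deg C. Luminescence was read 10 min after detection reagent.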
ELG1 genotox – qHTS screen for small molecules that induce genotoxicity in human embryonic kidney (HEK293T) cells expressing luciferase-tagged ELG1; 330,000 tested, 1.3% active; HEK293T ELG1-luciferase reporter, luminescence, 16 h; Potency, µM (doses to about 46 µM), hits mostly activators; further: nearly all actives have a fitted effect of over 60% in size
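Cells (2,000/well) expressing the ELG1-luciferase fusion are dosed by pin tool and kept 16 hr at 37 °C, 5% CO2. Signal comes from ONE-Glo luciferase reagent after 30 min at room temperature.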
ELG1 DNA repair – qHTS screen for small molecules that inhibit ELG1-dependent DNA repair in human embryonic kidney (HEK293T) cells expressing luciferase-tagged ELG1 | HEK293T ELG1-luciferase reporter, luminescence, 16 h; DNA damage induced by 5-fluorouridine | Potency, µM (top dose mostly 46.1 µM), hits mostly inhibitors | 330,000 tested, 2.3% active | AID 504467, 2011; further: nearly all actives have a fitted effect of over 55% in size
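Step one: seed 2,000 cells per well. Step two: pin-transfer compound or DMSO alongside 5-fluorouridine. Step three: incubate 16 hr, 37 °C, 5% CO2. Step four: add ONE-Glo, wait 30 min, read luminescence.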
SW480 rerep – A quantitative high throughput screen for small molecules that induce DNA re-replication in SW480 colon adenocarcinoma cells | 340,000 tested, 1.8% active | SW480 DNA re-replication, Hoechst DNA content imaging, 48 h | Potency, µM (series often up to 46.1 µM), actives largely listed as activators; further: nearly all actives have a fitted effect of over 55% in size
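Hoechst fluorescence of nuclei (405 nm excitation, 500-530 nm emission) measured by plate-scanning imager after 48 hr compound exposure at 37 C; re-replication scored as increased number of nuclei with elevated intensity.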
Each line names hits and unclear results; the compound was inactive in the other large screens. The call rests on the fitted dose curve; in most records, active means well fitted curve in the direction sought with a large enough effect; inconclusive means small, poorly fitted or top-dose-only effect, or another doubt; inactive means no such curve, though single readings can be large; an effect the other way counts as inactive or inconclusive.

Cc1ccc(NC(=O)Cc2nc(-c3c[nH]c(C(=O)N4CCCC4)c3)cs2)c(C)c1	ELG1 DNA repair 16µM
COc1cccc(CNC(=O)CCCn2ccc3cc(S(=O)(=O)N4CCCC4)ccc32)c1	ELG1 DNA repair 23.1µM
COCCCNC(=O)c1cc(Sc2ccc(F)cc2)nc2ccccc12	none
COc1cccc(C2C(C(=O)Nc3ccc(C)cc3C)=C(C)Nc3ncnn32)c1OC (configuration not stated)	none
COc1ccccc1-n1c(CNC(=O)c2ccc(S(=O)(=O)N3CCCCC3)cc2)n[nH]c1=S	none
CCOc1ccccc1N1CCN(C(=O)c2cc(-c3cc(OC)ccc3OC)nc3ccccc23)CC1	MCF10A rerep inconclusive, ELG1 DNA repair 6.5µM, SW480 rerep inconclusive
COc1ccc(CN=C2NN=C(c3ccc(Cl)cc3)CS2)cc1	ELG1 genotox inconclusive, ELG1 DNA repair inconclusive
CCCNC(=O)c1ccccc1NC(=O)c1cccc(-n2cnnn2)c1	ELG1 DNA repair inconclusive
Cc1ccc(-c2[nH]ncc2/C=N/n2c(C)nc3ccccc3c2=O)cc1	MCF10A rerep inconclusive, ELG1 DNA repair 9.2µM
COc1ccc2nc(NC(=O)c3ccccc3[N+](=O)[O-])sc2c1	none (no result: p53 reactivator)
Cc1cc(C(=O)Nc2nc(-c3ccccn3)cs2)ccc1[N+](=O)[O-]	MCF10A rerep inconclusive, ELG1 DNA repair inconclusive, SW480 rerep inconclusive
O=[N+]([O-])c1ccc(-c2nc(C(Cl)Cl)c3ccccc3n2)cc1	MCF10A rerep inconclusive, ELG1 DNA repair 5.2µM, SW480 rerep inconclusive
O=C(NCCN1C(=O)S/C(=C\c2ccc(OC(F)F)cc2)C1=O)[C@@H]1CCCN1C(=O)c1cccs1	ELG1 DNA repair inconclusive
O=C(N/N=C/c1ccc(N2CCCCC2)o1)c1ccccc1	MCF10A rerep 23.1µM, ELG1 genotox inconclusive, SW480 rerep inconclusive
C/C(=C(/CCOC(=O)C(C)C)SS/C(CCOC(=O)C(C)C)=C(\C)N(C=O)Cc1cnc(C)nc1N)N(C=O)Cc1cnc(C)nc1N	none (no result: A-T KAP1 phos, p53 reactivator, ELG1 genotox, ELG1 DNA repair)
COc1ccccc1NC(=O)c1ccccc1N(Cc1ccccc1)S(C)(=O)=O	none
O=C(NCc1ccc(F)cc1)c1ccncc1	none
CCCn1c(CCC(=O)Nc2ccccc2Cc2ccccc2)nc2cc(S(=O)(=O)N3CCOCC3)ccc21	ELG1 DNA repair 11.6µM
CC(C)(C)c1cc(NC(=O)CSc2nnc(NCc3ccccc3)s2)n(-c2ccccc2)n1	MCF10A rerep inconclusive, ELG1 DNA repair 23.1µM
Cc1cc(C(=O)Nc2ccc3c(c2)OCCO3)ccc1[N+](=O)[O-]	ELG1 genotox 0.517µM, ELG1 DNA repair inconclusive (no result: p53 reactivator)
CCOC(=O)c1c(O)cc(C)cc1Nc1ccccc1	MCF10A rerep inconclusive, A-T KAP1 phos inconclusive
CCCCNc1c(-c2ccc(SC(C)CC)c(OC)c2)nc2ccc(Cl)cn12 (configuration not stated)	MCF10A rerep 23µM, SW480 rerep 21µM
Cc1ccc(NC(=O)CN(C)CC(=O)N(C)Cc2ccccc2)cc1	none
COc1cc(/C=N/N2C(=O)C3C4C=CC(CC4)C3C2=O)ccc1O (configuration not stated)	ELG1 DNA repair inconclusive
O=C(NNc1ccccc1)C(=O)NNS(=O)(=O)c1ccc(CCCl)cc1	MCF10A rerep inconclusive, ELG1 DNA repair 6.51µM
O=C(CN1CCN(c2ccc(F)cc2)CC1)NCc1ccc(Cl)cc1	none
COc1ccc(Nc2nc(C)nc3c2oc2ccccc23)c(OC)c1	MCF10A rerep 15µM, ELG1 DNA repair inconclusive, SW480 rerep inconclusive

Assay outcomes from PubChem.
